Test results published in PubChem BioAssay AID1117283 (Broad Institute, 2014).
Measured potencies and affinities stand elsewhere. A number with no mark means an inactive call.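 Rule for the calls: active = fluorescent signal decreased by at least 40%; inconclusive = no clear call, values can overlap the other calls; inactive = the rest, including activity opposite to the expected direction.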

Assay: inhibition of fibronectin matrix deposition – AH1F cells, Alexa488-fibronectin fluorescence, cherry-pick, set 2, dose response (AID 1117283);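 note: AH1F fibroblasts given Alexa488-labelled fibronectin at 24 nM final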
Conditions: AH1F fibroblasts, overnight; series mostly up to 35 µM; activity change, negative = inhibition: at the top concentration
For `CO[C@@H]1CN(C)C(=O)c2cc(NC(=O)Nc3ccc(Cl)c(Cl)c3)ccc2OC[C@H](C)NC[C@H]1C`, the “activity change, negative = inhibition” value was 8.41%. For `C[C@H](CO)N1C[C@H](C)[C@@H](CN(C)Cc2ccccc2)Oc2ncc(-c3ccccc3)cc2C1=O`, the “activity change, negative = inhibition” value was 11.5%. For `N#C[C@H]1[C@@H](c2ccccc2C2=CCCCC2)[C@H](CO)N1S(=O)(=O)c1ccccc1`, the “activity change, negative = inhibition” value was 3.14% [at 30 µM]. For `CN(C)C(=O)c1ccc(-c2ccc3c(c2)[C@H]2[C@H](CCN2C(=O)c2ccc(F)cc2)[C@@H](CO)N3C)cc1`, the “activity change, negative = inhibition” value was 9.06% [at 30 µM]. For `O=S(=O)(c1ccccc1F)N1CC[C@@H]2[C@H](CO)Nc3ccc(-c4cccc(F)c4)cc3[C@@H]21`, the “activity change, negative = inhibition” value was -7.86%. With `COCC(=O)Nc1ccc2c(c1)C(=O)N(C)[C@@H]1CC[C@@H](CC(=O)NCc3ccccc3Cl)O[C@@H]1CO2` the “activity change, negative = inhibition” value was -3.34%. With `Nc1nc(-c2cc3c(cc2Cl)OCCO3)cs1` the “activity change, negative = inhibition” value was 11.5%. For `CO[C@H]1CN(C)C(=O)c2cc(NC(=O)Nc3ccc(Cl)c(Cl)c3)ccc2OC[C@@H](C)NC[C@@H]1C`, the “activity change, negative = inhibition” value was -5.32%. With `COC(=O)c1c(NC(=O)CN2CCN(c3ccccc3Cl)CC2)sc(C)c1C` the “activity change, negative = inhibition” value was 3.46%. In the case of `Cc1ccc(O)c(-c2cc(-c3cccc(Br)c3)n[nH]2)c1`, the “activity change, negative = inhibition” value is reported as 6.22%. In the case of `O=C(NCCS(=O)(=O)N1CCN(c2ccc(F)cc2)CC1)c1ccc(Br)o1`, the “activity change, negative = inhibition” value is reported as -8.57%. With `CN(C)c1ccc(-c2ccnc3c2CC(C)(C(=O)NCC2CC2)O3)cc1` (configuration not stated) the “activity change, negative = inhibition” value was 10.7%. For `Cc1ccc(-c2nc3ncccc3o2)cc1NC(=O)c1ccco1`, the “activity change, negative = inhibition” value was 7.73%. With `O=S(=O)(c1ccccc1F)N1CC[C@H]2[C@H](CO)Nc3ccc(-c4cccc(F)c4)cc3[C@H]21` the “activity change, negative = inhibition” value was 23.3%. With `COc1ccccc1CNc1nc(NCc2cnc(C)cn2)c2sccc2n1` the “activity change, negative = inhibition” value was 6.67%. For `OC(CNC1CCCc2ccccc21)COc1c(Cl)cccc1Cl` (configuration not stated), the “activity change, negative = inhibition” value was 1.93%. With `CO[C@H]1CN(C)C(=O)c2cc(NC(=O)Nc3ccc(Cl)c(Cl)c3)ccc2OC[C@H](C)NC[C@H]1C` the “activity change, negative = inhibition” value was -2.19%. In the case of `CCOc1ccccc1NC(=O)c1c(NC(=O)CCC(=O)O)sc2c1CCCCC2`, the “activity change, negative = inhibition” value is reported as 5.99%. For `O=S(=O)(c1cccc(F)c1)N1CC[C@@H]2[C@H]1c1cc(-c3cccc(F)c3)ccc1N[C@@H]2CO`, the “activity change, negative = inhibition” value was -11.1%. For `O=C(NCc1ccccc1)c1ccc(-c2cn[nH]c2)c2ccoc12`, the “activity change, negative = inhibition” value was 2.33%. With `Cn1cnc(S(=O)(=O)N2CCN(c3ccccc3)CC2)c1` the “activity change, negative = inhibition” value was -6.26%. With `Cn1cc([N+](=O)[O-])c(C(=O)Nc2cc(Oc3ccccc3)cc([N+](=O)[O-])c2)n1` the “activity change, negative = inhibition” value was 17.6%. In the case of `Cc1ccc(CS(=O)Cc2ccc(C(=O)NC3CCCC(C)C3C)o2)cc1` (configuration not stated), the “activity change, negative = inhibition” value is reported as -3.83%. In the case of `c1ccc2[nH]c(SCc3cn4cccnc4n3)nc2c1`, the “activity change, negative = inhibition” value is reported as 1.3%. In the case of `Fc1cnc(N2CCN(c3ccccc3)CC2)nc1N1CCN(c2ccccc2)CC1`, the “activity change, negative = inhibition” value is reported as 4.07%. With `C[C@@H]1CN([C@@H](C)CO)C(=O)c2cc(NC(=O)C3CCCCC3)ccc2O[C@@H]1CN(C)Cc1ccc(-c2ccccc2)cc1` the “activity change, negative = inhibition” value was -14.2%. In the case of `C[C@H](CO)N1C[C@H](C)[C@H](CN(C)Cc2ccccc2)Oc2ncc(-c3ccccc3)cc2C1=O`, the “activity change, negative = inhibition” value is reported as 2.38%. With `C[C@@H]1CN([C@@H](C)CO)C(=O)c2cc(-c3ccccc3)cnc2O[C@@H]1CN(C)Cc1ccccc1` the “activity change, negative = inhibition” value was 7.12%. For `Cc1cccc(NC(=O)c2ccc(C3SCC(=O)N3CCc3ccccc3)cc2)c1` (configuration not stated), the “activity change, negative = inhibition” value was -5.88%. With `COc1cccc(CN2CCN(C(=O)c3ccc(-c4ccccc4)cc3)CC2)c1OC` the “activity change, negative = inhibition” value was 0.469%. For `C[C@@H]1CN([C@H](C)CO)C(=O)c2cccc(NC(=O)Nc3ccc(C(F)(F)F)cc3)c2O[C@@H]1CN(C)C(=O)Nc1cccc2ccccc12`, the “activity change, negative = inhibition” value was -3.32%. For `O=C(C[C@@H]1C[C@@H]2c3cc(NC(=O)c4ccc5c(c4)OCO5)ccc3O[C@@H]2[C@@H](CO)O1)NCc1ccc(Oc2ccccc2)cc1`, the “activity change, negative = inhibition” value was 3.19%. For `COCC(C)n1c(SCc2nc(N)nc(Nc3ccccc3C)n2)nc2ccccc2c1=O` (configuration not stated), the “activity change, negative = inhibition” value was -3.15%. With `CO[C@H]1CN(C)C(=O)c2ccc(NC(=O)Nc3ccc(Cl)c(Cl)c3)cc2OC[C@H](C)NC[C@@H]1C` the “activity change, negative = inhibition” value was -11%. In the case of `S=C(NCC1CCCO1)Nc1ccc(Cl)cc1Cl` (configuration not stated), the “activity change, negative = inhibition” value is reported as -0.519%. In the case of `CO[C@@H]1CN(C)C(=O)c2cc(NC(=O)Nc3cc(Cl)cc(Cl)c3)ccc2OC[C@@H](C)NC[C@@H]1C`, the “activity change, negative = inhibition” value is reported as 7.38%. In the case of `CN1c2ccc(-c3ccccc3)cc2[C@@H]2[C@@H](CCN2C(=O)CN2CCOCC2)[C@H]1CO`, the “activity change, negative = inhibition” value is reported as 3.99% [at 30 µM].
